Results filed as inconclusive are left out. Unmarked numbers belong to inactive results. The source made the active and inactive calls. The call rests on the fitted dose curve; in most records, active means well fitted activation curve with a large enough effect in the repeat runs; inconclusive means weak or mixed curves; inactive means flat fitted curve, though single readings scatter.
On the % scale 0 is the no-effect control and ±100 the full control effect; potency means the concentration at half of the fitted maximal effect.

This experiment can be described thus: A CellTox Green Cytotoxicity Assay to monitor cytotoxicity in HEK293 cells - 24 hour (AID 1224875). Further: nearly all actives have a fitted effect of over 45% in size. As to conditions: CellTox Green fluorescence; series mostly up to 76.8 µM; activity change: at the top concentration. An excerpt: National Center for Advancing Translational Sciences [NCATS]
NIH Chemical Genomics Center [NCGC]
U.S. Environmental Protection Agency [EPA]
National Institutes of Environmental Health Sciences [NIEHS]
National Toxicology Program [NTP]
Cell-based models are critical for drug discovery. Determining the natural cytotoxic effects resulting from test compounds is an essential research activity. A CellTox Green Cytotoxicity Assay to monitor cytotoxicity in real time of continues cell culture during 40 hours of the compound treatment was used to screen Tox21 10K library compounds in Hek293 cells. CellTox Green Cytotoxicity Assay is a nonlytic, homogeneous, biofluorescent method to measure cytotoxicity in cell culture after experimental manipulation. The assay system uses a proprietary asymmetric cyanine dye that is excluded from viable cells but preferentially stains the dead cell's DNA. […] Viable cells produce no appreciable increases in fluorescence. Therefore, the fluorescence signal produced by the binding interaction with dead cell DNA is proportional to cytotoxicity.
The mixture of Hek293 cell suspension and reagents were dispensed at 600cells/6 ul/well in 1536-well tissue culture treated black solid bottom plates using a Multidrop dispenser. After the assay plates were incubated at a 37 C/5% CO2 incubator for 5 hours, 23 nL of compounds dissolved in DMSO, positive and negative controls was transferred to the assay plate by a pintool work station. The plates were incubated at 37 C for 40 hours. The fluorescence intensity were measured at 0h, 8h, 16h, 24h, 32h and 40h time points using ViewLux plate reader during compound treatment.
On to `C[C@@H](N)C(=O)O`, for which the “activity change” value is -3.02% [at 35.3 µM, stronger effect = higher value]. The same measure, in the same setting: for `O=C1N(c2ccccc2)c2ccccc2C1(Cc1ccncc1)Cc1ccncc1` the value was -7.5% [at 35.3 µM, stronger effect = higher value]; for `NNS(=O)(=O)c1ccc(Oc2ccc(S(=O)(=O)NN)cc2)cc1`, 0.319%; for `CCCNC(C)(C)COC(=O)c1ccccc1`, 9.58% [at 35.3 µM, stronger effect = higher value]. As to `CC(=O)N[C@@H](CC(C)C)C(=O)O`, the “activity change” value is 4.56% [at 35.3 µM, stronger effect = higher value]. On to `O=C1Nc2ccc([N+](=O)[O-])cc2C1=O`, for which the “activity change” value was -44.3%.

With `NC(Cc1ccc(F)cc1)C(=O)O` (stereo not given), the activity change was 11.7% [at 6.97 µM, stronger effect = higher value]. Take `CCc1cc2cc(OC)c(OC)cc2c(Cc2ccccc2)n1`: the “activity change” value is -5.63% [at 35.3 µM, stronger effect = higher value].

In the case of `NCCC(O)(P(=O)(O)O)P(=O)(O)O`, the “activity change” value was 1.49% [at 35.3 µM, stronger effect = higher value]. With `c1ccc(CN(CC2=NCCN2)c2ccccc2)cc1`, the “activity change” value was -18.3% [at 35.3 µM, stronger effect = higher value]. `CCCCCCOc1ccc(N)cc1`: the Potency is 49 µM (active). For `OCCN1CCN(CCO)CC1`, the “activity change” value was -12.7%. As to `C/C(=N\O)[C@@H](C)NCC(C)(C)CN[C@H](C)/C(C)=N/O`, the “activity change” value is -10.4% [at 35.3 µM, stronger effect = higher value]. Regarding `COc1cc2c(cc1N)oc1ccccc12`, the “activity change” value was 0.318%.

Take `C=C(C)C(=O)OCCOP(=O)(O)O`: the “activity change” value is -9.8%.

With `COC(=O)N[C@H](C(=O)N[C@@H](Cc1ccccc1)[C@@H](O)CN(Cc1ccc(-c2ccccn2)cc1)NC(=O)[C@@H](NC(=O)OC)C(C)(C)C)C(C)(C)C`, the “activity change” value is -13.5% [at 35.3 µM, stronger effect = higher value]. For the compound `CCOC(=O)c1ccccc1O`, the “activity change” value is -14.1% [at 35.3 µM, stronger effect = higher value].

As for `CCN(CCCc1ccccc1)CCCc1ccccc1`, the “activity change” value was 1.37% [at 35.3 µM, stronger effect = higher value].

For `CCCCNc1cc(C(=O)O)cc(S(N)(=O)=O)c1Oc1ccccc1`, the “activity change” value is -15.1% [at 35.3 µM, stronger effect = higher value].

`CCCS(=O)c1ccc2nc(NC(=O)OC)[nH]c2c1` (stereo not given): the “activity change” value was -5.11% [at 35.3 µM, stronger effect = higher value]. For the compound `CS(=O)(=O)c1ccc([C@@H](O)[C@@H](CF)NC(=O)C(Cl)Cl)cc1`, the “activity change” value was 4.2% [at 35.3 µM, stronger effect = higher value]. As for `CC(C)c1ccccc1`, the “activity change” value is 2.29%. Turning to `CCOC(=O)C1CC(=O)C(=C(O)C2CC2)C(=O)C1` (stereo not given), the “activity change” value is 19.1%. Take `CCCC(CCC)(C(=O)OCC)C(=O)OCC`: the “activity change” value is -4.75% [at 35.3 µM, stronger effect = higher value]. Turning to `O=c1[nH]cnc2c1ncn2[C@@H]1O[C@H](CO)[C@@H](O)[C@H]1O`, the “activity change” value was 0.366% [at 35.3 µM, stronger effect = higher value]. For `CC(=O)N(CC(O)CN(C(C)=O)c1c(I)c(C(=O)NCC(O)CO)c(I)c(C(=O)NCC(O)CO)c1I)c1c(I)c(C(=O)NCC(O)CO)c(I)c(C(=O)NCC(O)CO)c1I` (stereo not given), the “activity change” value was -9.16% [at 35.3 µM, stronger effect = higher value]. Turning to `CCOC(=O)[C@H](CCc1ccccc1)N[C@@H](C)C(=O)N1Cc2cc(OC)c(OC)cc2C[C@H]1C(=O)O`, the “activity change” value is -1.04% [at 35.3 µM, stronger effect = higher value]. Regarding `Oc1ccccc1C=NCc1ccccc1`, the “activity change” value is 1.76% [at 35.3 µM, stronger effect = higher value]. The same measure, in the same setting: for `CCN(CC)CCNC(=O)COc1ccc(Cl)cc1` the value was -11% [at 35.3 µM, stronger effect = higher value]. On to `CN1[C@@H]2CC[C@H]1CC(OC(=O)c1c[nH]c3ccccc13)C2` (stereo not given in full), for which the “activity change” value is -3.57% [at 35.3 µM, stronger effect = higher value]. As for `O=c1[nH]c(=O)n([C@H]2C[C@H](O)[C@@H](CO)O2)cc1C(F)(F)F`, the “activity change” value is 21% [at 35.3 µM, stronger effect = higher value]. Regarding `NS(=O)(=O)c1cc(-c2nn[nH]n2)c(NCc2cccs2)cc1Cl`, the “activity change” value is 5.05% [at 35.3 µM, stronger effect = higher value]. On to `CN(C)CC[C@@H](c1ccc(Cl)cc1)c1ccccn1`, for which the “activity change” value was -10.5% [at 35.3 µM, stronger effect = higher value]. As to `Cn1cnc2c(F)c(Nc3ccc(Br)cc3Cl)c(C(=O)NOCCO)cc21`, the “activity change” value was -1.99% [at 35.3 µM, stronger effect = higher value]. On to `CCCCCCCCOC(=O)CCCCCCCCC(=O)OCCCCCCCC`, for which the “activity change” value was 18.4%. For `CC1CN(c2ccccc2)NC1=O` (stereo not given), the “activity change” value is -2.28%. The same measure, in the same setting: to `CCCCCCCCCC/C=C/C#N` belongs -0.535%; to `O=C(O)c1ccccc1Nc1cc(Cl)ccc1C(=O)O`, -4.95% [at 15.8 µM, stronger effect = higher value]; to `NCCCN1CCN(CCCN)CC1`, -10.5%. In the case of `O=Cc1ccc(F)c(Br)c1`, the “activity change” value was 14.1%.

The values are drawn from PubChem BioAssay (Tox21).
